RAD54 branch – RAD54 (human) branch migration inhibition | Q92698 | RAD54 Holliday junction branch migration, FAM/BHQ fluorescence | inhibition, % at 10.4 µM | 360,000 tested, 0.14% active | AID 602329;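 active = mean normalized replicate activity at least 40 and at least half of replicates scoring 40 or more; inconclusive = only one of the two criteria met; inactive = mean below 40 and under half of replicates reaching 40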;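 note: inhibitors cause a drop in the FAM fluorescence signal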
MLL AF4-AF9 inh – inhibitors of human MLL-AF4/AF9 interaction | P42568 | 350,000 tested, 0.47% active | AlphaScreen, biotin-AF4 peptide binding to FLAG-AF9 | inhibition, % at 10 µM;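 active = every replicate reaching a set inhibition limit, whatever the replicate mean, cut at about 25% in these data; inconclusive = mean inhibition reaches that limit but some replicates miss it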
PGC1a acetyl inh – PGC1a acetylation modulation, inhibitor mode | U2OS PGC1a acetylation, AlphaScreen anti-acetyl-lysine; with virally co-expressed GCN5 acetyltransferase | inhibition, % at 15.6 µM | 350,000 tested, 0.17% active;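 active = every replicate shows inhibition of at least 40%; inconclusive = mean inhibition at least 40% but some replicate below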
ERAP1 HTS inh – blocks human ERAP1 aminopeptidase activity; Q9NZ08; inhibition, % at 10.7 µM; recombinant ERAP1, Leu-AMC fluorescence, 60 min; AID 652197; 340,000 tested, 0.15% active;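 active = mean replicate inhibition of at least 30%, or all replicates individually reaching that 30% level; inactive = mean below 30% and not every replicate reaching it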
Target sequence (Q9NZ08 whole entry, looked up): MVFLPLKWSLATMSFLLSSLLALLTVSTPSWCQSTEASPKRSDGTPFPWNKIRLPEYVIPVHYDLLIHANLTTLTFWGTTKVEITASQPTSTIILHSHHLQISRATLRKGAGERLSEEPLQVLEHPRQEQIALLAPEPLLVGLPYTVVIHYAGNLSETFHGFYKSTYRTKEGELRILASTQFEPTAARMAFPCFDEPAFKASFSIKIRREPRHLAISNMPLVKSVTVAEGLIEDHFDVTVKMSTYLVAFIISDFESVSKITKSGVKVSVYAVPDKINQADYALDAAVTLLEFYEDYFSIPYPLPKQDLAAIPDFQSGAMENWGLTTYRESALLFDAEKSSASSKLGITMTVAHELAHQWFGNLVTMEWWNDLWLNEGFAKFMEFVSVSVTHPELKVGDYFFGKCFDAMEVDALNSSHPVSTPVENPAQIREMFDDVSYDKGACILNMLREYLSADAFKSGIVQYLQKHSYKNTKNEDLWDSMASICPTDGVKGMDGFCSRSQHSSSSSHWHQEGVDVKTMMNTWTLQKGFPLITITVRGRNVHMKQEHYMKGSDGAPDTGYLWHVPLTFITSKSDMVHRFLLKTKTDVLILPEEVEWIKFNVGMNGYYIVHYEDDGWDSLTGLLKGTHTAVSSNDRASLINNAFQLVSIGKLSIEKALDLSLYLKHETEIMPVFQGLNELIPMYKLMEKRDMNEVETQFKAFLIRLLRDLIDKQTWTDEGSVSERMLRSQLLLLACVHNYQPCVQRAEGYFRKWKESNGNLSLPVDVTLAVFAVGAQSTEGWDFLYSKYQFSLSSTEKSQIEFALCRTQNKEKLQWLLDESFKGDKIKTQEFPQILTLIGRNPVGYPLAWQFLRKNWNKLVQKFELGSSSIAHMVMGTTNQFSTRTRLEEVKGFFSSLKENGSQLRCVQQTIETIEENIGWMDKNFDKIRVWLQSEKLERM
RAD52 inh – inhibitors of human RAD52 DNA annealing. P43351. recombinant RAD52 DNA annealing, FRET fluorescence. inhibition, % at 18.7 µM. 360,000 tested, 0.46% active. AID 651710;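 active = every replicate showing at least 50% inhibition; inconclusive = mean inhibition at least 50% but not in every replicate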
GSIS activator – GLuc luminescence reporter in INS-1E cells, primary screen for activators of glucose-dependent secretion of insulin | INS-1E GLuc reporter insulin secretion, 2-3 h | activation, % at 16.6 µM | 370,000 tested, 0.61% active | AID 743287;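 active = lowest replicate activation of at least 40%, so every replicate reaches that level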
AlphaScreen intf – counter-screen: AlphaScreen signal interference | shares compounds with MLL AF4-AF9 inh | signal luminescence | AC50, µM (doses to about 12 µM) | 530 tested, 45% active; cut-off not given, nearly all actives have AC50 up to about 14 µM
DNA binder FP – counter-screen for RAD52 inhibitors: DNA binding compounds; shares compounds with RAD52 inh; Salmon sperm DNA/acridine orange FP displacement; AC50, µM; 1,000 tested, 8% active; AID 652128;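 active = fitted half-maximal concentration for signal loss at or below twice the highest dose tested, in every separate run, actives reach about 64 µM in these data; inconclusive = runs disagree, or flat partial signal loss, or poor fit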
Hits are given with their value; 0 = inactive; ? = inconclusive; - = no result shown; ! = not active in a repeat. Compounds with a hit are over-represented: about 1.4% of the library has one in this group of screens.

SMILES	RAD54 branch	MLL AF4-AF9 inh	PGC1a acetyl inh	ERAP1 HTS inh	RAD52 inh	GSIS activator	AlphaScreen intf	DNA binder FP
CSc1nc2nccc(-c3ccc(Cl)cc3)n2n1	0	-	0	-	-	0	-	-
CCN(CC)CCCN(Cc1cc2cc3c(cc2[nH]c1=O)OCO3)C(=S)NCCCN(C)C	0	0	0	0	90	-	-	0
COc1ccc(CN(C)C[C@H]2Oc3ccc(NC(=O)C4CCCCC4)cc3CC(=O)N([C@H](C)CO)C[C@@H]2C)cc1	0	0	0	0	0	-	-	-
COCCNc1nc(NCc2cccc(OC)c2)c2sc(-c3ccccc3)cc2n1	0	0	-	0	80	0	-	0
CC1CN(C)C(C)c2c1oc1ccc(N)cc21 (stereo not drawn)	-	35	-	0	95	0	0	0
C[C@@H]1C/C=C\C[C@@H](c2ccc3c(c2)OCO3)NC(=O)[C@@H](c2ccccc2)CC(=O)N1	-	-	-	-	-	0	-	-
CCC(=O)N1[C@@H]2Cn3c(ccc(/C=C/c4ccccc4)c3=O)[C@H]1[C@@H](C(=O)N1CCOCC1)[C@@H]2CO	0	0	-	0	0	0	-	-
CN(C)c1ccc(C=c2c3ccccc3n3c2c2ccccc2[n+]3C)cc1	-	51.1	-	0	0	-	3.45µM	-
CC(C)=N/N=C(/c1ccc([N+](=O)[O-])cc1)C12CN3CN(CN(C3)C1)C2	-	0	-	0	95	0	-	0
Cc1oc(-c2cccc3ccccc23)nc1CN1CCN(c2ncnc3ccccc23)CC1	-	0	0	0	0	-	0	-
COc1cc2c[n+](C)c3c4ccccc4ccc3c2cc1OC	-	0	0	0	104	0	-	?
O=C(C[n+]1ccc2ccccc2c1)c1ccccc1	0	0	0	-	0	0	-	-
Cc1ccccc1S(=O)(=O)N(C)C[C@H]1OCc2ccccc2-c2ccccc2C(=O)N([C@H](C)CO)C[C@H]1C	0	0	0	0	0	0	-	-
O=C(C[n+]1cc(-c2ccc(F)cc2)n2c1CCC2)Nc1nc(-c2ccccc2)cs1	0	-	-	-	-	0	-	-
CN(C)CCCNC(=O)/C(=C\c1ccc(-c2cccc([N+](=O)[O-])c2)o1)NC(=O)c1ccccc1	-	0	-	0	0	0	-	-
Cc1cc(C(=O)OC(C)C(=O)NC2CCCCC2C)c2ccccc2n1 (stereo not drawn)	0	0	0	0	51	0	-	0
COc1ccc2nc3ccccc3nc2c1N	0	?	0	0	0	0	12µM	-
OCCN1CCN(CCCN2c3ccccc3Sc3ccc(Cl)cc32)CC1	0	40	0	0	102	-	0	0
CN(C)CCCN1c2ccccc2Sc2ccc(Cl)cc21	0	39!	0	0	101	0	0	0
C[C@@H]1CN([C@@H](C)CO)C(=O)c2cccc(NC(=O)Nc3ccc4c(c3)OCO4)c2O[C@@H]1CN(C)Cc1ccc(Oc2ccccc2)cc1	0	0	0	0	0	0	-	0
C[C@H]1CN([C@@H](C)CO)C(=O)c2cc(-c3ccccc3F)cnc2O[C@H]1CN(C)C(=O)C1CC1	0	0	0	0	0	0	-	-
CN1CCN(CCCN2c3ccccc3Sc3ccc(S(=O)(=O)N(C)C)cc32)CC1	0	0	0	0	0	0	-	-
CO[C@H]1CN(C)C(=O)c2ccc(NC(C)=O)cc2OC[C@H](C)N(C(=O)c2ccccc2F)C[C@@H]1C	0	-	0	-	-	0	-	-
CO[C@@H]1CN(C)C(=O)c2cc(NS(C)(=O)=O)ccc2OC[C@@H](C)NC[C@H]1C	0	0	0	0	0	0	-	-
COc1ccc2c3c(n(C)c2c1)[C@@H](CO)NCC31CCN(Cc2ccccc2F)CC1	-	0	0	-	-	0	-	-
SMILES	RAD54 branch	MLL AF4-AF9 inh	PGC1a acetyl inh	ERAP1 HTS inh	RAD52 inh	GSIS activator	AlphaScreen intf	DNA binder FP
Cc1ccc(-c2nc(C(=O)NCCCN3CCOCC3)cc3c2[nH]c2ccccc23)cc1	0	0	0	0	94.3	-	-	0
COc1cccc(OCC(O)CN2CCC(CN3C(=O)c4cccc5cccc(c45)C3=O)CC2)c1 (stereo not drawn)	-	34	0	0	86	0	0	0
CN(C)c1ccc(NC(=S)NC23CC4CC(CC(C4)C2)C3)cc1	0	44	0	0	0	0	0	-
CN1CCN(CCCNC(=O)c2ccc(/C=C3\Sc4ccccc4N(Cc4ccccc4F)C3=O)cc2)CC1	-	36	0	-	90	120	-	0
CCCC#Cc1ccc2c(c1)O[C@@H](CN(C)C(=O)c1ccccn1)[C@H](C)CN([C@H](C)CO)S2(=O)=O	0	0	0	0	0	0	-	-
CCN(CCCNc1cc2c(c(N)c1S(=O)(=O)O)C(=O)c1ccccc1C2=O)c1ccccc1	0	61.3	-	0	0	0	7.64µM	-
CCCNC(=O)N1CC2(C1)CN(C(=O)CCC)[C@@H](CO)c1[nH]c3cc(OC)ccc3c12	-	0	0	-	-	0	-	-
C/C(=N\Nc1nc2ccccc2[nH]1)c1ccc2c(c1)OCO2	0	33.1	0	0	0	0	0	-
CN1CCc2cccc3c2[C@H]1Cc1ccc(O)c(O)c1-3	0	29!	0	0	90!	0	-	0
NCCCCc1ccc2ccc3cccc4ccc1c2c34	0	0	0	0	52.7	0	-	0
O=C(C[C@@H]1CC[C@@H]2[C@H](COC[C@H](O)CN2S(=O)(=O)c2ccc(Cl)cc2)O1)NCC1CCCCC1	0	0	0	0	0	0	-	-
COc1ccc(S(=O)(=O)Nc2ccc3c(c2)C(=O)N([C@H](C)CO)C[C@@H](C)[C@@H](CN(C)S(C)(=O)=O)OCCCC[C@@H](C)O3)cc1	0	0	0	0	0	0	-	-
COc1cc2ccccc2cc1C(=O)N(CCN(C)C)c1nc2ccc(Br)cc2s1	0	0	0	0	51	0	-	0
Oc1c(CN2CCCCC2)ccc2cccnc12	0	0	0	0	63.0	0	-	0
CC(=O)OCCc1c2ccccc2c(CCCN(C)C)c2ccccc12	-	0	-	0	69.3	-	-	0
Oc1ccccc1C=NCCCCCCN=Cc1ccccc1O	0	39	0	0	59	0	0	0
CC1=C(/C=C/C(C)=C/C=C/C(C)=C\C(=O)O)C(C)(C)CCC1	0	0	0	0	0	-	-	-
Cc1ccc(-c2c[n+](CC(=O)Nc3nc(-c4ccc(F)cc4)cs3)c3n2CCC3)cc1	0	0	0	0	58.0	0	-	0
O=C(CSc1nc(-c2ccccc2)ns1)N1CCOCC1	-	0	-	0	0	0	-	-
C[C@H](CO)N1C[C@H](C)[C@@H](CN(C)S(=O)(=O)c2cn(C)cn2)Oc2ccc(NC(=O)Nc3cccc4ccccc34)cc2CC1=O	0	0	0	0	0	0	-	-
CO[C@H]1CN(C)C(=O)c2cc(NC(C)=O)ccc2OC[C@H](C)N(C(=O)c2cnccn2)C[C@@H]1C	0	0	0	-	-	0	-	-
CC(C)C[C@@H]1COCc2cn(nn2)CC[C@H](Cc2cccc(Cl)c2)C(=O)N1	-	-	-	-	-	0	-	-
CC1CCC(C(C)C)C(OCC(O)CNC(C)(C)C)C1 (stereo not drawn)	-	0	-	0	0	0	-	-
